Measured values as given in PubChem BioAssay (Tox21).
Unmarked numbers belong to inactive results. Calls of active or inactive are those of the source. Calls follow the shape of the full dose curve.
% is scaled to controls: 0 for no effect and ±100 for the full control effect; potency is read from the fitted curve at half-maximal effect.

These compounds were tested against Acetylcholinesterase (Homo sapiens) (UniProt P22303) (assay: Acetylcholinesterase (AChE) small molecule antagonists: enzyme-based qHTS assay (AID 1347397; also: nearly all actives have a fitted effect of over 55% in size)). Conditions: Potency: AChE enzyme activity inhibition; outcome: AChE enzyme activity inhibition; series mostly up to 115 µM; activity change, negative = inhibition: at the top concentration.
Acetylcholinesterase (Homo sapiens), sequence (P22303 whole entry, looked up): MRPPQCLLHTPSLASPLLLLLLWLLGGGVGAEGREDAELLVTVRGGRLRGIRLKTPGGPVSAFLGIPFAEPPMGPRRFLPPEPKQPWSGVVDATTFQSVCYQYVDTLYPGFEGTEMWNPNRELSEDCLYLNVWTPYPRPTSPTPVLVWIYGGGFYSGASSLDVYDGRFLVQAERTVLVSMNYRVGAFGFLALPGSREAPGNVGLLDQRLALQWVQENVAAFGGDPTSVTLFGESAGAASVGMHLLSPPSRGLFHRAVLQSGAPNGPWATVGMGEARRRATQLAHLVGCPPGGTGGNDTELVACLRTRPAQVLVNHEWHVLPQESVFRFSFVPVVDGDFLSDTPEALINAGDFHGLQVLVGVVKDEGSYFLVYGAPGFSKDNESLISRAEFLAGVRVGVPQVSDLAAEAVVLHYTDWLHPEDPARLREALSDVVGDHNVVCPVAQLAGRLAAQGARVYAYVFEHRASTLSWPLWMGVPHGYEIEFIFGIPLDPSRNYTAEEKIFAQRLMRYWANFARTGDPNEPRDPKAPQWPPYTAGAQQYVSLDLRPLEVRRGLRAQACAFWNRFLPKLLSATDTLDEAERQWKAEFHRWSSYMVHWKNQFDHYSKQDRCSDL
Excerpt: National Center for Advancing Translational Sciences [NCATS]
Division of Preclinical Innovation [DPI]
U.S. Environmental Protection Agency [EPA]
National Institutes of Environmental Health Sciences [NIEHS]
National Toxicology Program [NTP]
U.S. Food and Drug Administration [FDA]
Acetylcholinesterase (AChE) is the primary cholinesterase in the body that hydrolyzes a key neurotransmitter, acetylcholine. Inhibition of AChE activity can lead to neurotoxicity. The known inhibitors include organophosphorous pesticides (OP), chemical warfare agents, drugs, and various phytochemicals.
An enzyme-based assay with the recombinant human AChE and Amplite Colormetric acetylcholinesterase assay kit (AAT Bioquest, Sunnyvale, CA) was used to evaluate the chemicals in the Tox21 10K library that inhibit AChE activity. The assay uses 5, 5-dithiobis-(2-nitrobenzoic acid) (DTNB) to quantify the thiocholine produced from the hydrolysis of acetylthiocholine by AChE.
Tox21 Assay Protocol Summary:
For the enzyme-based AChE assay, recombinant human AChE (50 mU/mL) in 4 uL/well was dispensed into black, clear-bottom 1536-well plates using a Multidrop Combi dispenser (Thermo Scientific, MA). Then, 23 nL of compound or DMSO (vehicle control) was transferred into the assay plates by a Pintool Station (Wako Automation, CA). The plates were incubated for 30 min at room temperature, followed by the addition of 4 uL of colorimetric detection cocktail solution (DTNB, acetylthiocholine) into each well using a Flying Reagent Dispenser (Beckman Coulter, CA) and then 10 min incubation at room temperature.
`CC(=O)CN(CC(C)=O)N=O` was tested, and the “activity change, negative = inhibition” value was -0.645%.
With `NCCOS(=O)(=O)O` the “activity change, negative = inhibition” value was -1.03%.
With `CC[C@@H](CO)NC(=O)[C@@H]1C=C2c3cccc4c3c(cn4C)C[C@H]2N(C)C1` the Potency was 4.36 µM (active).
For `CC(C)c1ccc(O)cc1`, the “activity change, negative = inhibition” value was -0.645%.
`CCCCS(=O)(=O)Cl` was tested, and the “activity change, negative = inhibition” value was 0.114%.
With `CCCN1CCC[C@@H]2Cc3[nH]ncc3C[C@H]21` the “activity change, negative = inhibition” value was -6.09% [at 53 µM].
With `CCOC(=O)C(Cl)Cc1cc(-n2nc(C)n(C(F)F)c2=O)c(F)cc1Cl` (stereo not given) the “activity change, negative = inhibition” value was -4.21%.
`CCC(C(N)=O)N1CCCC1=O` (stereo not given) was tested, and the “activity change, negative = inhibition” value was 2.56% [at 53 µM].
`ClCCN1CCCC1` was tested, and the “activity change, negative = inhibition” value was 0.139% [at 53 µM].
With `CCOP(=S)(OCC)Oc1ccc(Cl)cc1Cl` the “activity change, negative = inhibition” value was -11.3%.
`CN(C)C(=O)Oc1cc(OC(=O)N(C)C)cc(C(O)CNC(C)(C)C)c1` (stereo not given) was tested, and the “activity change, negative = inhibition” value was -14.9% [at 53 µM].
In the case of `CCOC(=O)N(C)N=O`, the “activity change, negative = inhibition” value is reported as 0.55%.
In the case of `C=CCc1cc(OC)c2c(c1)OCO2`, the “activity change, negative = inhibition” value is reported as -0.409%.
`C[C@H](N)C(=O)c1ccccc1` was tested, and the “activity change, negative = inhibition” value was 1.49%.
With `CC1N=C(N)OC1c1ccccc1` (stereo not given) the “activity change, negative = inhibition” value was 5.73%.
`OP(O)c1ccccc1` was tested, and the “activity change, negative = inhibition” value was 1.91%.
In the case of `CC(Cl)(Cl)Cl`, the “activity change, negative = inhibition” value is reported as 0.131%.
With `CCOP(=O)(CN(CCO)CCO)OCC` the “activity change, negative = inhibition” value was 0%.
With `CCc1ccc(C2CCNCC2)cc1` the “activity change, negative = inhibition” value was -1.94% [at 53 µM].
In the case of `CC(C)(C)NC[C@H](O)c1ccc(O)cc1Cl`, the “activity change, negative = inhibition” value is reported as 0.97% [at 53 µM].
With `CCC(CC)(CNC(=O)CCCO)c1cccc(OC)c1` the “activity change, negative = inhibition” value was -0.0126% [at 53 µM].
In the case of `Cc1ccc(-c2nc3ccc(C)cn3c2CC(=O)N(C)C)cc1`, the “activity change, negative = inhibition” value is reported as 0.41% [at 53 µM].
`O=C(O)C(F)(F)C(F)(F)C(F)(F)C(F)(F)C(F)(F)C(F)(F)F` was tested, and the “activity change, negative = inhibition” value was 0.329%.
`COc1cccc([C@@]2(O)CCCC[C@@H]2CN(C)C)c1` was tested, and the “activity change, negative = inhibition” value was -1.94% [at 53 µM].
In the case of `O=S1(=O)OCCO1`, the “activity change, negative = inhibition” value is reported as 0.674%.
For `O=C(Cl)C(Cl)(Cl)Cl`, the “activity change, negative = inhibition” value was 0.162%.
In the case of `O=P(O)(O)CN(CP(=O)(O)O)CP(=O)(O)O`, the Potency is reported as “inactive”.
With `COc1cc(CCN)cc(OC)c1OC` the “activity change, negative = inhibition” value was 0.869%.
In the case of `Nc1c(Cl)c(F)nc(OCC(=O)O)c1Cl`, the “activity change, negative = inhibition” value is reported as 0.197%.
For `C=CC1(C)OC(=O)N(c2cc(Cl)cc(Cl)c2)C1=O` (stereo not given), the Potency was “inactive”.
`CCOC1Oc2ccc(OS(C)(=O)=O)cc2C1(C)C` (stereo not given) was tested, and the “activity change, negative = inhibition” value was -1.45%.
For `O=C/C=C/c1ccco1`, the “activity change, negative = inhibition” value was 1.49%.
`CCOC(=O)c1ncn2c1CN(C)C(=O)c1c(I)cccc1-2` was tested, and the “activity change, negative = inhibition” value was -0.559% [at 53 µM].
In the case of `CC(O)CCl` (stereo not given), the “activity change, negative = inhibition” value is reported as 0%.
In the case of `C=CC=O`, the “activity change, negative = inhibition” value is reported as -0.407%.
`O=C(O)c1c(Cl)ccc2cc(Cl)cnc12` was tested, and the “activity change, negative = inhibition” value was 1.18%.
`CCCCCCCC(=O)Cl` was tested, and the “activity change, negative = inhibition” value was -0.835%.
`NCC1(CC(=O)O)CCCCC1` was tested, and the “activity change, negative = inhibition” value was 0.277% [at 53 µM].
With `O=C(NC(O)C(Cl)(Cl)Cl)NC(O)C(Cl)(Cl)Cl` (stereo not given) the “activity change, negative = inhibition” value was 0.27% [at 53 µM].
`C[C@H](CN1CCOCC1)C(C(=O)N1CCCC1)(c1ccccc1)c1ccccc1` was tested, and the “activity change, negative = inhibition” value was 0.675%.
